Experimental data taken from PubChem BioAssay (NCATS).
Where “and” joins values, the source holds several entries; their conditions need not be identical. Equal values may be shown once. A number with no mark means an inactive call. Results filed as inconclusive are left out. Where a call stands in place of a potency, no number is given. Some structures have more than one record in an assay (separate samples or runs), and their calls can disagree. Calls of active or inactive are those of the source. Unless noted, calls follow the shape of the dose curve; as a rule, active = well fitted curve in the direction sought with a large enough effect; inconclusive = small, poorly fitted or top-dose-only effect, or another doubt; inactive = no such curve, though single readings can be large; an effect the other way counts as inactive or inconclusive.

Experiments:
[1] = Cell Viability - Hek293 (AID 427;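 active = compounds whose dose-response curve shows a full or clear partial loss of cell viability, called from curve shape rather than a numeric limit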;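 also: potency is read from the fitted curve at half-maximal effect; cells exposed to compound for 40 hours at 37 °C before reading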); details: qHTS
In short: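 Luminescent ATP content (CellTiter-Glo, 20 min at room temperature) was measured after a 40 hr, 37 °C compound exposure of HEK293 cells. AC50 values came from Hill-equation fits of qHTS concentration-response data normalized to DMSO and 100 uM tamoxifen.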

[2] = Cell Viability - SK-N-SH (AID 435; calls by dose curve;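 also: potency is read from the fitted curve at half-maximal effect; compound exposure lasted 40 h at 37 °C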); details: SK-N-SH neuroblastoma cell viability qHTS
In short: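 Human neuroblastoma line, 40 h exposure at 37 °C, ATP quantified via luciferase luminescence; DMSO and 100 uM tamoxifen define 0 and 100% inhibition for AC50 fitting.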

[3] = Cell Viability - SH-SY5Y (AID 544); details: SH-SY5Y neuroblastoma cell viability; viability change, negative = cytotoxic: at 92.2 µM (top of the series);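 also: cells exposed to compound for 40 hours; nearly all actives have a fitted effect of over 55% in size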
In short: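 Luminescent ATP read-out (CellTiter-Glo) measures loss of viable SH-SY5Y neuroblastoma cells after 40 hr compound exposure at 37 °C. AC50 values derive from standard Hill modelling of qHTS concentration-response data.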

[4] = Cell Viability - LYMP2-001 (AID 921); details: LYMP2-001 lymphoblastoid cell viability; series mostly up to 92.2 µM; also: nearly all actives have a fitted effect of over 70% in size; also: potency is read from the fitted curve at half-maximal effect
In short: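 A lymphoblastoid cell line of human origin was treated with library compounds across a concentration series for 24 hours, and viable cell number was estimated from ATP-driven luciferase light output. Hill modeling gave AC50.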

[5] = Cell Viability - LYMP1-003 - Assay at 40 hr (AID 964); details: LYMP1-003 lymphoblastoid viability; series mostly up to 92.2 µM; also: nearly all actives have a fitted effect of over 60% in size
In short: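 Cells were seeded at 2500 per well and incubated 5 hr at 37 C. Compounds were added across a concentration series and left 40 hr at 37 C. CellTiter-Glo was added for 30 min at room temperature before luminescence reading.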

[6] = Cell Viability - LYMP2-004 (AID 966); details: LYMP2-004 lymphoblastoid cell viability, qHTS; series mostly up to 92.2 µM; also: nearly all actives have a fitted effect of over 65% in size
In short: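 Cells seeded 2500/well, rested 5 hr at 37 C, dosed across a concentration series, incubated 24 hr at 37 C, then CellTiter-Glo added for 30 min at room temperature and luminescence read. Hill fitting gave AC50.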

[7] = Cell Viability - LYMP2-005 (AID 967); details: LYMP2-005 lymphoblastoid cell viability; series mostly up to 92.2 µM
In short: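 Luciferase-based ATP quantitation served as the viability measure in human lymphoblastoid LYMP2-005 cells exposed to test compounds for 24 h at 37 C in complete culture medium. Potency (AC50) was obtained by fitting concentration-response curves with the Hill equation.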

[8] = Cell Viability - LYMP2-015 (AID 971); details: LYMP2-015 lymphoblastoid cell viability; series mostly up to 92.2 µM; also: nearly all actives have a fitted effect of over 55% in size
In short: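 Luminescent ATP read-out (CellTiter-Glo) served as the viability measure after lymphoblastoid cells were exposed to compounds for 24 hours at 37 C. Concentration-response data were fitted with the Hill equation to give AC50.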

[9] = Cell Viability - LYMP2-021 (AID 974); details: LYMP2-021 lymphoblastoid cells viability; series mostly up to 92.2 µM;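 also: compound exposure lasts 24 hours at 37 °C; nearly all actives have a fitted effect of over 55% in size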
In short: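 Plate 2500 lymphoblastoid cells per well and incubate 5 hr at 37 C. Add compounds over a concentration range and incubate 24 hr at 37 C. Add CellTiter-Glo, wait 30 min at room temperature, read luminescence.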

[10] = Cell Viability - LYMP2-006 (AID 978); details: LYMP2-006 lymphoblastoid cell viability, qHTS; series mostly up to 92.2 µM; also: nearly all actives have a fitted effect of over 60% in size
In short: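 In this cytotoxicity screen, the human lymphoblastoid line grew in complete medium with test compounds for 24 hr at 37 C. Cellular ATP served as the viability signal.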

[11] = Cell Viability - LYMP2-010 (AID 981); details: LYMP2-010 lymphoblastoid cell viability, qHTS; series mostly up to 92.2 µM; also: nearly all actives have a fitted effect of over 55% in size
In short: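 Luminescent ATP signal (CellTiter-Glo) served as the viability read-out. Cells of the human lymphoblastoid line were treated with compound over a concentration range for 24 hours at 37 C, and AC50 values came from Hill-equation modeling.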

[12] = Cell Viability - LYMP2-012 (AID 982); details: LYMP2-012 lymphoblastoid cell viability qHTS; series mostly up to 92.2 µM
[13] = Cell Viability - LYMP2-022 (AID 987); details: LYMP2-022 lymphoblastoid cell viability; series mostly up to 92.2 µM; also: nearly all actives have a fitted effect of over 55% in size
In short: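 qHTS: human lymphoblastoid cells 2500/well; 5 hr 37 C; cpd added; 24 hr 37 C; CellTiter-Glo, 30 min RT; luminescence. AC50 via Hill fit; tetraoctylammonium bromide positive ctrl.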

[14] = Cell Viability - LYMP2-024 (AID 988); details: LYMP2-024 lymphoblastoid cell viability; series mostly up to 92.2 µM; also: nearly all actives have a fitted effect of over 60% in size
In short: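 Steps: seed 2500 cells/well, 5 hr 37 C; add compound, 24 hr 37 C; add CellTiter-Glo, 30 min room temperature; read luminescence. AC50 derived by Hill modelling of concentration-dependent ATP loss.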

[15] = target: Thyroid hormone receptor beta (Homo sapiens) (UniProt P10828); assay: qHTS assay for small molecule antagonists of thyroid hormone receptor beta signaling (AID 588547; active = well fitted inhibition curve with a large enough effect in the signal ratio, with a control signal flat, not every such curve was filed as active; the % refers to the signal ratio;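 also: cells stimulated with 0.4 nM T3 agonist during compound exposure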); details: TR-UAS-bla HEK293, beta-lactamase ratio, antagonist mode, 18 h
In short: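 Inhibition of T3-driven (0.4nM final) beta-lactamase reporter activity was measured over 0.59 nM to 92 uM compound after 18 h at 37 C. The cells were GripTite HEK293 TR-UAS-bla in charcoal/dextran-stripped serum, with CCF4 ratio read-out and IC50 from Hill fits.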

[16] = target: Nuclear receptor subfamily 1 group I member 2 (Rattus norvegicus) (UniProt Q9R1A7); assay: qHTS assay for small molecule activators of the rat pregnane X receptor (rPXR) signaling pathway (AID 651751; call rule not given here); details: rPXR reporter cells, luciferase (One-Glo), 24 h
[17] = qHTS assay for small molecule activators of the p53 signaling pathway (AID 651743; active = well fitted activation curve with a large enough effect in the signal ratio, not every such curve was filed as active; the % refers to the signal ratio; also: potency is read from the fitted curve at half-maximal effect); details: HCT-116 p53RE-bla, beta-lactamase FRET ratio, 16 h; activation: stronger effect = higher value
In short: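 Read-out is fluorescence intensity from the LiveBLAzer B/G FRET substrate, added for 2 hours at room temperature after HCT-116 p53RE-bla cells had been incubated with compounds for 16 hours at 37 C.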

[18] = qHTS assay for small molecule disruptors of the mitochondrial membrane potential - 1 hr assay (AID 651754; calls by dose curve; also: nearly all actives have a fitted effect of over 35% in size; also: potency is read from the fitted curve at half-maximal effect); details: series mostly up to 92.2 µM
In short: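 HepG2, 2,000 cells/well, overnight attachment; cpd or DMSO 1 hr, 37C/5% CO2; Mito-MPS dye 30 min, 37C; fluorescence monomer (490/535) and aggregate (540/590).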

[19] = qHTS assay for small molecule disruptors of the mitochondrial membrane potential - 5 hr assay (AID 651755; calls by dose curve; also: nearly all actives have a fitted effect of over 40% in size; also: potency is read from the fitted curve at half-maximal effect); details: JC-1-type ratio dye; series mostly up to 92.2 µM
In short: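 HepG2, 2,000 cells/well, overnight attach; cpd or DMSO 5 hr, 37C/5% CO2; Mito-MPS 30 min 37C; fluor 490/535 + 540/590 nm.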

[20] = qHTS assay for small molecule antagonists of the retinoid-related orphan receptor gamma (ROR-gamma) signaling pathway - cell viability counter screen (AID 720652; active = well fitted curve in the direction sought with a large enough effect in the repeat runs; an effect the other way counts as inactive or inconclusive;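 also: compound exposure lasted 16 hr before ATP read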); details: RORgamma reporter cell line viability counter screen; series mostly up to 92.2 µM
In short: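 Luminescence from CellTiter-Glo after 30 min at room temperature reported cellular ATP as the cytotoxicity measure. Cells were the CHO reporter line with doxycycline-induced ROR-gamma expression, exposed to compound for 16 hr at 37 C.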

Thyroid hormone receptor beta (Homo sapiens), sequence (P10828 whole entry, looked up): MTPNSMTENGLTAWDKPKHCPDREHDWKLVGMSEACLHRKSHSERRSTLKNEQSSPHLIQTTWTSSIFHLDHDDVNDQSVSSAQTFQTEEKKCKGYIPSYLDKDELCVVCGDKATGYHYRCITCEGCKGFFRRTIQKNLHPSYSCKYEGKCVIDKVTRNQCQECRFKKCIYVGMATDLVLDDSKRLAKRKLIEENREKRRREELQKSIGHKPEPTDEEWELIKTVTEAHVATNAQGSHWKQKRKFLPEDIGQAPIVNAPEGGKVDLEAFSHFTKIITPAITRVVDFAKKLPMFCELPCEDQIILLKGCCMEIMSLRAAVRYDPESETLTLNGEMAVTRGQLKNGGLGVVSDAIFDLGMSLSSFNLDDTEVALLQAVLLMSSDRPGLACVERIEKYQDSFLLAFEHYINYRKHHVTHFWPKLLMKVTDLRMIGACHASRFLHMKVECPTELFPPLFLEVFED
Nuclear receptor subfamily 1 group I member 2 (Rattus norvegicus), sequence (Q9R1A7 whole entry, looked up): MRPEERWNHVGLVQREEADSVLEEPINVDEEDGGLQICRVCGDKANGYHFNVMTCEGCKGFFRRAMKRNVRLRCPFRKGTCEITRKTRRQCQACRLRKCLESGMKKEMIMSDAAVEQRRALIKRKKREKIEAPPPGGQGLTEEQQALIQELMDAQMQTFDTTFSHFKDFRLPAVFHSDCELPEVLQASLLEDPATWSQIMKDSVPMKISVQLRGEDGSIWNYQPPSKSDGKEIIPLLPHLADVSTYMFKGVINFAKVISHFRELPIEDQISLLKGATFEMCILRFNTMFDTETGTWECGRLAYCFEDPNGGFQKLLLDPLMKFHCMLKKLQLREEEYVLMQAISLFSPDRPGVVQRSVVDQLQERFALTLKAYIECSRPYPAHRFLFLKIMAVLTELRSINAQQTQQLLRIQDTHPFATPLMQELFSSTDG

Cc1ccc2ccc3cccc4ccc1c2c34
Potency [1]: > 92 µM
Potency [2]: > 92 µM
Potency [3]: inactive
Potency [4]: inactive
Potency [5]: inactive
Potency [6]: inactive
Potency [7]: inactive
Potency [8]: inactive
Potency [9]: inactive
Potency [10]: inactive
Potency [11]: inactive
Potency [12]: inactive
Potency [13]: inactive
Potency [14]: inactive
activity change % (negative = inhibition) [15]: 1.52%
max response [16]: 10%

Oc1c(Cl)cc(Cl)c(Cl)c1Cl
Potency [1]: > 92 µM
Potency [2]: > 92 µM
Potency [4]: inactive
Potency [5]: inactive
Potency [6]: inactive
Potency [7]: inactive
Potency [8]: inactive
Potency [9]: inactive
Potency [10]: inactive
Potency [11]: inactive
Potency [12]: inactive
Potency [13]: inactive
Potency [14]: inactive
activity change % (negative = inhibition) [15]: -15.9% and 13.1%
Potency [17]: 44.7 µM (active)
activation [17]: 2.74%
Potency [18]: 42.2 µM (active)
Potency [19]: 37.6 µM (active)
Potency [20]: inactive
max response [16]: -11.7% and -1.19%

NC(=O)c1ccc([N+](=O)[O-])cc1
Potency [1]: > 92 µM
Potency [2]: > 92 µM
Potency [3]: inactive
Potency [4]: inactive
Potency [5]: inactive
Potency [6]: inactive
Potency [7]: inactive
Potency [8]: inactive
Potency [9]: inactive
Potency [10]: inactive
Potency [11]: inactive
Potency [12]: inactive
Potency [13]: inactive
Potency [14]: inactive
activity change % (negative = inhibition) [15]: -17.4%
activation [17]: -4.76%
Potency [18]: inactive
Potency [19]: inactive
Potency [20]: inactive
max response [16]: -2.18%

C/C(Cl)=C/CCl
Potency [1]: > 92 µM
Potency [2]: > 92 µM
Potency [3]: inactive
Potency [4]: inactive
Potency [5]: inactive
Potency [6]: inactive
Potency [7]: inactive
Potency [8]: inactive
Potency [9]: inactive
Potency [10]: inactive
Potency [11]: inactive
Potency [12]: inactive
Potency [13]: inactive
Potency [14]: inactive
activity change % (negative = inhibition) [15]: 0.318%
activation [17]: -4.9%
Potency [18]: inactive
Potency [19]: inactive
Potency [20]: inactive
max response [16]: -2.47%

Oc1ccc2c(c1)OCO2
Potency [1]: > 92 µM
Potency [2]: > 92 µM
Potency [3]: inactive
Potency [4]: inactive
Potency [5]: inactive
Potency [6]: inactive
Potency [7]: inactive
Potency [8]: inactive
Potency [9]: inactive
Potency [10]: inactive
Potency [11]: inactive
Potency [12]: inactive
Potency [13]: inactive
Potency [14]: inactive
activity change % (negative = inhibition) [15]: 5.85%
activation [17]: 4.65%
Potency [18]: inactive
Potency [19]: inactive
Potency [20]: inactive
max response [16]: -0.719%

CC(=O)OC1CC(C)OC(C)O1 (centres undefined)
Potency [1]: > 92 µM
Potency [2]: > 92 µM
Potency [3]: inactive
Potency [4]: inactive
Potency [5]: inactive
Potency [6]: inactive
Potency [7]: inactive
Potency [8]: inactive
Potency [9]: inactive
Potency [10]: inactive
Potency [11]: inactive
Potency [12]: inactive
Potency [13]: inactive
Potency [14]: inactive
activity change % (negative = inhibition) [15]: -11% and -10.6%
Potency [18]: inactive
Potency [19]: inactive
Potency [20]: inactive
max response [16]: -2.44% and 3.14%

C=Cc1cccc(C)c1
Potency [1]: > 92 µM
Potency [2]: > 92 µM
Potency [3]: inactive
Potency [4]: inactive
Potency [5]: inactive
Potency [6]: inactive
Potency [7]: inactive
Potency [8]: inactive
Potency [9]: inactive
Potency [10]: inactive
Potency [11]: inactive
Potency [12]: inactive
Potency [13]: inactive
Potency [14]: inactive
activity change % (negative = inhibition) [15]: -8.39%
activation [17]: -1.54%
Potency [18]: inactive
Potency [19]: inactive
Potency [20]: inactive
max response [16]: 3.54%

CCCCOC(=O)COc1ccc(Cl)cc1Cl
Potency [1]: > 92 µM
Potency [2]: > 92 µM
Potency [3]: inactive
Potency [4]: inactive
Potency [5]: inactive
Potency [6]: inactive
Potency [7]: inactive
Potency [8]: inactive
Potency [9]: inactive
Potency [10]: inactive
Potency [11]: inactive
Potency [12]: inactive
Potency [13]: inactive
Potency [14]: inactive
activity change % (negative = inhibition) [15]: 7.32% and -4.27%
activation [17]: -0.84% and -2.7%
Potency [18]: inactive
Potency [19]: inactive
Potency [20]: inactive
max response [16]: -2.3% and -1.06%

O=[N+]([O-])c1ccc(F)cc1F
Potency [1]: > 92 µM
Potency [2]: > 92 µM
Potency [3]: inactive
Potency [4]: 50.1 µM (active)
Potency [5]: inactive
Potency [6]: inactive
Potency [7]: inactive
Potency [8]: inactive
Potency [9]: inactive
Potency [10]: inactive
activity change % (negative = inhibition) [15]: 0.277%
activation [17]: -3.21%
Potency [18]: inactive
Potency [19]: inactive
Potency [20]: inactive
max response [16]: 0.993%

CCCC(=O)OC(=O)CCC
Potency [1]: > 92 µM
Potency [2]: > 92 µM
Potency [3]: inactive
Potency [4]: inactive
Potency [5]: inactive
Potency [6]: inactive
Potency [8]: inactive
Potency [9]: inactive
Potency [10]: inactive
Potency [12]: inactive
Potency [13]: inactive
Potency [14]: inactive
activity change % (negative = inhibition) [15]: 18.6% and 0.261%
activation [17]: 0.746% and 0.239%
Potency [18]: inactive
Potency [19]: inactive
Potency [20]: inactive
max response [16]: -1.94% and 0.492%

CC(=O)OCc1ccc2c(c1)OCO2
Potency [1]: > 92 µM
Potency [2]: > 92 µM
Potency [3]: inactive
Potency [4]: inactive
Potency [6]: inactive
Potency [8]: inactive
Potency [9]: inactive
Potency [10]: inactive
Potency [11]: inactive
Potency [12]: inactive
Potency [13]: inactive
Potency [14]: inactive
activity change % (negative = inhibition) [15]: -11.5%
activation [17]: -2.61%
Potency [18]: inactive
Potency [19]: inactive
Potency [20]: inactive
max response [16]: -6.58%

CCC(Cl)CC(Cl)C(Cl)C(Cl)C(Cl)C(C)Cl (centres undefined)
Potency [1]: > 92 µM
Potency [2]: > 92 µM
Potency [3]: inactive
Potency [4]: inactive
Potency [5]: inactive
Potency [6]: inactive
Potency [7]: inactive
Potency [8]: inactive
Potency [9]: inactive
Potency [10]: inactive
Potency [11]: inactive
Potency [12]: inactive
Potency [13]: inactive
Potency [14]: inactive
activity change % (negative = inhibition) [15]: -1.45%
Potency [18]: inactive
Potency [19]: inactive
